The campaign covered roughly 5,500 compounds. About 2,000 (36%) were called active. Another 18% or so got no clear call; they are omitted. Rule as the data show it: active = normalized growth mostly below about 0.91 (no sharp cut-off); inconclusive = no clear call, values can overlap the other calls; inactive = mostly above about 0.92. The list shows a part of the results.
Test: chemical genetic growth profiling, strain panel (AID 1159580);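 also: tested at 20 µM; growth read once vehicle control cultures reached saturation at 30 °C; 1 = growth at the plate median or of vehicle wells; lower values mean less growth of the strain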
Details: growth OD

Measured: normalized growth

C[C@H]1COc2c(N3CCN(C)CC3)c(F)cc3c(=O)c(C(=O)O)cn1c23
inactive: S. cerevisiae deletion strains, locus YJR075W, strain HOC1, stronger effect = lower value 0.991 | S. cerevisiae deletion strains, locus YKL009W, strain mrt4, stronger effect = lower value 1.01 | S. cerevisiae deletion strains, locus YKL068W, stronger effect = lower value 1 | S. cerevisiae deletion strains, locus YKL085W, strain MDH1 (second series), stronger effect = lower value 1.01 | S. cerevisiae deletion strains, locus YKL085W, strain MDH1, stronger effect = lower value 1.01 | S. cerevisiae deletion strains, locus YKL160W, strain elf1, stronger effect = lower value 1.01 | S. cerevisiae deletion strains, locus YKL190W, strain CNB1, stronger effect = lower value 0.998 | S. cerevisiae deletion strains, locus YKR001C, strain vps1, stronger effect = lower value 1.03 | S. cerevisiae deletion strains, locus YKR026C, strain gcn3, stronger effect = lower value 1.02 | S. cerevisiae deletion strains, locus YKR091W, strain srl3, stronger effect = lower value 1.03 | S. cerevisiae deletion strains, locus YLL001W, strain dnm1, stronger effect = lower value 1.04 | S. cerevisiae deletion strains, locus YLL026W, stronger effect = lower value 1.03 | S. cerevisiae deletion strains, locus YLL041C, strain sdh2, stronger effect = lower value 1.02 | S. cerevisiae deletion strains, locus YLR027C, strain aat2, stronger effect = lower value 1.03 | S. cerevisiae deletion strains, locus YLR039C, strain RIC1, stronger effect = lower value 1.01 | S. cerevisiae deletion strains, locus YLR058C, strain SHM2, stronger effect = lower value 1.01 | S. cerevisiae deletion strains, locus YLR102C, strain apc9, stronger effect = lower value 1.01 | S. cerevisiae deletion strains, locus YLR113W, strain HOG1, stronger effect = lower value 1.03 | S. cerevisiae deletion strains, locus YLR221C, strain rsa3, stronger effect = lower value 0.984 | S. cerevisiae deletion strains, locus YLR258W, strain gsy2, stronger effect = lower value 1.02 | S. cerevisiae deletion strains, locus YLR262C, strain YPT6 (second series), stronger effect = lower value 1.02 | S. cerevisiae deletion strains, locus YLR262C, strain YPT6, stronger effect = lower value 1.01 | S. cerevisiae deletion strains, locus YLR268W, strain sec22, stronger effect = lower value 1 | S. cerevisiae deletion strains, locus YLR320W, strain mms22, stronger effect = lower value 1.02 | S. cerevisiae deletion strains, locus YLR330W, strain CHS5, stronger effect = lower value 1 | S. cerevisiae deletion strains, locus YLR342W, strain FKS1 (second series), stronger effect = lower value 0.984 | S. cerevisiae deletion strains, locus YLR342W, strain FKS1, stronger effect = lower value 1.03 | S. cerevisiae deletion strains, locus YLR357W, strain rsc2, stronger effect = lower value 1.02 | S. cerevisiae deletion strains, locus YLR370C, strain arc18, stronger effect = lower value 1.03 | S. cerevisiae deletion strains, locus YLR371W, strain rom2, stronger effect = lower value 1 | S. cerevisiae deletion strains, locus YLR384C, strain iki3, stronger effect = lower value 1.03 | S. cerevisiae deletion strains, locus YLR418C, strain cdc73, stronger effect = lower value 1.02 | S. cerevisiae deletion strains, locus YML016C, strain PPZ1, stronger effect = lower value 1.01 | S. cerevisiae deletion strains, locus YML032C, strain rad52, stronger effect = lower value 0.965 | S. cerevisiae deletion strains, locus YML120C, strain ndi1, stronger effect = lower value 1.01 | S. cerevisiae deletion strains, locus YML124C, strain tub3, stronger effect = lower value 1.02 | S. cerevisiae deletion strains, locus YMR058W, strain fet3, stronger effect = lower value 1.02 | S. cerevisiae deletion strains, locus YMR078C, strain ctf18, stronger effect = lower value 1.02 | S. cerevisiae deletion strains, locus YMR125W, strain sto1, stronger effect = lower value 1.02 | S. cerevisiae deletion strains, locus YMR129W, stronger effect = lower value 1.03 | S. cerevisiae deletion strains, locus YMR205C, strain PFK2, stronger effect = lower value 0.985 | S. cerevisiae deletion strains, locus YMR223W, strain ubp8, stronger effect = lower value 1.01 | S. cerevisiae deletion strains, locus YMR231W, strain pep5, stronger effect = lower value 1.03 | S. cerevisiae deletion strains, locus YMR263W, strain SAP30, stronger effect = lower value 0.991 | S. cerevisiae deletion strains, locus YMR307W, strain GAS1, stronger effect = lower value 1.04 | S. cerevisiae deletion strains, locus YNL067W, strain RPL9B, stronger effect = lower value 1 | S. cerevisiae deletion strains, locus YNL071W, strain lat1, stronger effect = lower value 1 | S. cerevisiae deletion strains, locus YNL128W, strain TEP1, stronger effect = lower value 0.975 | S. cerevisiae deletion strains, locus YNL153C, strain GIM3, stronger effect = lower value 1 | S. cerevisiae deletion strains, locus YNL183C, strain NPR1, stronger effect = lower value 0.97 | S. cerevisiae deletion strains, locus YNL209W, strain ssb2, stronger effect = lower value 1.01 | S. cerevisiae deletion strains, locus YNL233W, strain BNI4, stronger effect = lower value 1.01 | S. cerevisiae deletion strains, locus YNL248C, strain rpa49, stronger effect = lower value 1.03 | S. cerevisiae deletion strains, locus YNL250W, strain rad50, stronger effect = lower value 1.01 | S. cerevisiae deletion strains, locus YNL271C, strain bni1, stronger effect = lower value 1.01 | S. cerevisiae deletion strains, locus YNL298W, strain CLA4, stronger effect = lower value 1.02 | S. cerevisiae deletion strains, locus YNL307C, strain MCK1, stronger effect = lower value 1.03 | S. cerevisiae deletion strains, locus YNL322C, strain KRE1 (second series), stronger effect = lower value 1.03 | S. cerevisiae deletion strains, locus YNL322C, strain KRE1, stronger effect = lower value 0.999 | S. cerevisiae deletion strains, locus YNR049C, strain mso1, stronger effect = lower value 1.01 | S. cerevisiae deletion strains, locus YNR052C, strain pop2, stronger effect = lower value 1.02 | S. cerevisiae deletion strains, locus YOL006C, strain TOP1, stronger effect = lower value 1.05 | S. cerevisiae deletion strains, locus YOL012C, strain htz1 0.78 | S. cerevisiae deletion strains, locus YOL147C, strain pex11, stronger effect = lower value 1.01 | S. cerevisiae deletion strains, locus YOR001W, strain rrp6, stronger effect = lower value 1.02 | S. cerevisiae deletion strains, locus YOR061W, strain CKA2, stronger effect = lower value 1.01 | S. cerevisiae deletion strains, locus YOR069W, strain VPS5, stronger effect = lower value 0.995 | S. cerevisiae deletion strains, locus YOR070C, strain gyp1, stronger effect = lower value 1.02 | S. cerevisiae deletion strains, locus YOR080W, strain dia2, stronger effect = lower value 1.04 | S. cerevisiae deletion strains, locus YOR083W, strain WHI5, stronger effect = lower value 1.03 | S. cerevisiae deletion strains, locus YOR106W, strain vam3, stronger effect = lower value 1.01 | S. cerevisiae deletion strains, locus YOR136W, strain idh2, stronger effect = lower value 1.02 | S. cerevisiae deletion strains, locus YOR144C, strain elg1, stronger effect = lower value 1.01 | S. cerevisiae deletion strains, locus YOR184W, strain ser1, stronger effect = lower value 1.02 | S. cerevisiae deletion strains, locus YOR231W, strain MKK1, stronger effect = lower value 0.996 | S. cerevisiae deletion strains, locus YOR265W, strain rbl2, stronger effect = lower value 1.03 | S. cerevisiae deletion strains, locus YOR270C, strain vph1, stronger effect = lower value 1.07 | S. cerevisiae deletion strains, locus YOR290C, strain snf2, stronger effect = lower value 1.03 | S. cerevisiae deletion strains, locus YOR316C, strain cot1, stronger effect = lower value 1.02 | S. cerevisiae deletion strains, locus YPL051W, strain arl3, stronger effect = lower value 1.03 | S. cerevisiae deletion strains, locus YPL055C, strain LGE1, stronger effect = lower value 0.997 | S. cerevisiae deletion strains, locus YPL078C, strain atp4, stronger effect = lower value 1.02 | S. cerevisiae deletion strains, locus YPL106C, strain sse1, stronger effect = lower value 0.991 | S. cerevisiae deletion strains, locus YPL240C, strain hsp82, stronger effect = lower value 1.01 | S. cerevisiae deletion strains, locus YPL241C, strain CIN2, stronger effect = lower value 1.01 | S. cerevisiae deletion strains, locus YPL256C, strain CLN2, stronger effect = lower value 0.958 | S. cerevisiae deletion strains, locus YPR119W, strain clb2, stronger effect = lower value 1.01 | S. cerevisiae deletion strains, locus YPR141C, strain kar3, stronger effect = lower value 1.02 | S. cerevisiae deletion strains, locus YPR163C, strain tif3, stronger effect = lower value 1.03 | S. cerevisiae deletion strains, locus YPR167C, strain met16, stronger effect = lower value 1.02 | S. cerevisiae deletion strains, strain wtn01, stronger effect = lower value 1.01 | S. cerevisiae strains, strain wild type, stronger effect = lower value 0.981
